Screening results: PubChem BioAssay, several laboratories
This is a sample that favours compounds with a hit; in the whole collection about 4.1% have one here.
NALP1 yeast inh – NALP1 inhibition; S. cerevisiae NALP1/ASC/caspase-1 growth, X-gal OD620, 72 h; inhibition, % at 10 µM; 0.61% of 280,000 active; in the data active = inhibition mostly above about 24%, no sharp cut-off; inactive = mostly below about 32%
TIM10 inh – inhibits growth of TIM10 yeast strain | S. cerevisiae TIM10 strain growth, BacTiter-Glo luminescence, 24 h | inhibition, % at 10 µM | 1.4% of 330,000 active | AID 463195;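 active = inhibition of 40% or more at the single tested concentration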;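 note: wild-type TIM10 isogenic control strain grown at permissive 25 °C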
PfHsp90 yeast 2 – inhibits growth of yeast expressing Plasmodium falciparum Hsp90. S. cerevisiae expressing PfHsp90, BacTiter-Glo ATP, 48 h; yeast lacking PDR1 and PDR3 efflux regulators. inhibition, % at 9.4 µM. 0.32% of 310,000 active. AID 504621;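 active = every replicate shows inhibition above about 80%, whatever the replicate mean, limit read from the data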;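 note: 0% = DMSO neutral controls and 100% = 20 µM radicicol positive controls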
tim23-1 inh – growth inhibitors of tim23-1 mutant yeast. 1.3% of 330,000 active. inhibition, % at 20 µM. S. cerevisiae tim23-1 growth, BacTiter-Glo luminescence, 24 h. AID 463212;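 active = growth inhibition of the mutant yeast at or above 50%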;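 note: temperature-sensitive mutant grown at 25 °C; plate controls were DMSO-treated mutant yeast for no effect and medium wells lacking yeast for full effect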
tim10-1 inh – growth inhibitors of tim10-1 mutant yeast. 2.2% of 330,000 active. AID 463190. inhibition, % at 20 µM. S. cerevisiae tim10-1 ts strain growth, BacTiter-Glo, 24 h;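 active = inhibition of at least 40%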;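 note: mutant grown at 25 °C; 0% = DMSO wells with yeast and 100% = wells holding no yeast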
NALP3 yeast inh – blocks the NALP3 inflammasome reconstituted in yeast | Yeast reconstituted NLRP3/ASC/caspase-1, beta-gal luminescence, 24 h | inhibition, % at 10 µM | 0.39% of 330,000 active;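 active = inhibition of 50% or more; inactive = inhibition below 50%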;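 note: plate controls were induced DMSO wells for no effect and uninduced yeast grown without galactose for full effect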
An asterisk follows results filed as active; / = not tested or not shown.

SMILES | NALP1 yeast inh | TIM10 inh | PfHsp90 yeast 2 | tim23-1 inh | tim10-1 inh | NALP3 yeast inh
COc1cc(C2C(C#N)=C(N)OC3=C2C(=O)CC(C)(C)C3)cc([N+](=O)[O-])c1O (stereo not drawn) | -7 | 5 | -35 | 15 | -4 | -43
CCCN1CCN(CCCNC(=O)c2cc3c(=O)[nH]c4ccccc4c3s2)CC1 | 25* | 9 | 8 | 3 | 4 | 16
CCCCN(Cc1ccccc1)C(=O)C1CCN(S(=O)(=O)c2c(C)noc2C)CC1 | 37* | 17 | -3 | 16 | 12 | 4
CCN(CC)C(=O)C1CCN(S(=O)(=O)c2cccc3nonc23)CC1 | 43* | -5 | 14 | 9 | 19 | -9
CCOC(=O)c1c(N)sc2c(NC(C)=O)cccc12 | -7 | 27 | 8 | 15 | -5 | 8
O=C(CN1CCN(S(=O)(=O)c2ccc(F)cc2)CC1)Nc1ccc2c(c1)OCCO2 | 2 | -11 | -29 | 6 | -2 | 15
O=C(O)c1cccc(-c2noc(-c3cccc(Cl)c3)n2)c1 | / | 5 | -6 | 21 | 21 | 11
C/C(=N\NC(=O)c1cccc(S(=O)(=O)N2CCOCC2)c1)c1ccc(C)cc1 | / | 1 | 4 | 16 | 18 | 5
CC(C)(C)OC(=O)N1CCC[C@H]1c1nnc(SCc2ccccc2Cl)o1 | 14 | 14 | -8 | 27 | 29 | 12
COc1ccccc1CC(=O)N(CCC1=CCCCC1)c1c(N)n(Cc2ccccc2)c(=O)[nH]c1=O | / | 1 | / | 19 | -1 | -1
COc1ccc(C(CCNCc2ccc(F)cc2)c2ccc(F)cc2)cc1 (stereo not drawn) | 68* | 20 | 7 | 32 | 0 | 35
Cc1cc(/C=C(\C#N)C(=O)NCc2ccco2)c(C)[nH]1 | -7 | -2 | 9 | 7 | 15 | 9
O=C(NN1C(=O)/C(=C/c2ccc(O)c([N+](=O)[O-])c2)SC1=S)c1ccccc1Cl | 12 | -74 | 104* | 1 | -14 | 42
O=C(Nc1ccc(S(=O)(=O)N2CCOCC2)cc1)c1ccccc1Br | 6 | -20 | -8 | -3 | -2 | 10
CC1(c2ccccc2)NC(=O)N(CC(=O)N2CCOCC2)C1=O (stereo not drawn) | 36* | 2 | -9 | -1 | 8 | -6
O=C(NN1C(=O)/C(=C/c2ccc(O)cc2)SC1=S)c1ccccc1O | -10 | -1 | -3 | 14 | 8 | 27
Fc1ccc(N/N=C/c2cccnc2)c(F)c1 | 3 | -2 | -4 | 11 | -129 | 37
CN1CCOc2cc(S(=O)(=O)NCc3ccc(S(N)(=O)=O)cc3)ccc21 | -1 | 5 | -3 | 1 | 1 | -10
Cc1ccc(NC(=S)NCC2CCCO2)cc1 (stereo not drawn) | 33* | -1 | 8 | 14 | 11 | -1
O=C(Nc1ccc(Cl)cn1)Nc1ccc(Cl)cn1 | 30* | -2 | -14 | 6 | 9 | 19
CCOC(=O)CN1C(=O)/C(=C/c2ccc(Cl)cc2)Oc2ccccc21 | 9 | -2 | -8 | -3 | 10 | 13
O=C(O)c1ccc2c(=O)n3c(nc2c1)/C(=C/c1cccc(Cl)c1Cl)CC3 | 1 | 13 | 8 | 3 | 21 | -6
CCOC(=O)C(=O)NNc1ccc(Cl)cc1 | 50* | -70 | 6 | -117 | 7 | 27
CCCCn1c(/C=C/c2ccco2)nc2ccccc21 | 55* | 22 | -6 | 31 | 26 | 8
COc1ccc(C(=O)Nn2c(SCC(=O)NCc3ccccc3)nc3ccccc3c2=O)cc1 | 38* | -13 | -104 | 6 | 20 | 1
SMILES | NALP1 yeast inh | TIM10 inh | PfHsp90 yeast 2 | tim23-1 inh | tim10-1 inh | NALP3 yeast inh
Cc1ccc(N2C(=O)C3C4C=CC(CNC(=S)Nc5ccc(F)cc5)(O4)C3C2=O)cc1 (stereo not drawn) | 20 | 19 | 103* | 23 | 31 | 12
CCOc1ccc(C(=O)NNC(=O)CN2C(=O)C3CC=CCC3C2=O)cc1OC (stereo not drawn) | / | 2 | 2 | 7 | 1 | -3
CCc1nnc(NS(=O)(=O)c2ccc(NC(=O)c3cc(Cl)ccc3Cl)cc2)s1 | 39* | 5 | 1 | 9 | 8 | 4
COc1cccc(-c2cc(C(=O)N3C(C)CCCC3C)no2)c1 (stereo not drawn) | 43* | 39 | / | 32 | 29 | 10
Cc1cc(-c2ccc(C)c(S(=O)(=O)N3CCN(c4ccc([N+](=O)[O-])cc4)CC3)c2)on1 | 3 | 3 | 17 | 15 | 22 | -3
O=C(NCc1ccc2c(c1)OCO2)c1ccc(Br)cc1 | 0 | -71 | 89* | 37 | -21 | 25
OCCNCCCOc1ccc(Cl)cc1Br | 2 | -1 | 15 | 9 | 13 | 25
CCCC(=O)NC(=S)Nc1ccccc1N1CCOCC1 | 17 | 22 | 19 | 28 | 34 | -1
CCS(=O)(=O)N1CCC2(CC1)OCCN2S(=O)(=O)c1ccc(OC)cc1 | / | -2 | 22 | 5 | -8 | 12
COc1cc(OC)c(NC(=O)CCCNC(=O)Cn2cnc3sc(C)c(C)c3c2=O)cc1Cl | 25 | 5 | 36 | 0 | 10 | -3
O=C(CC1COc2ccccc2O1)NC1CCCCC1 (stereo not drawn) | 0 | 14 | 10 | 6 | 11 | 8
CN(CCOc1ccccc1)C(=O)C1CCN(C(=O)c2ccc(F)cc2)CC1 | 2 | 3 | 11 | 6 | 19 | 3
CN(CC(=O)Nc1ccc(F)c(F)c1F)C(=O)CC1CCCCC1 | / | 1 | 22 | 22 | -20 | 30
COc1ccc(/C=C(\NC(=O)c2ccco2)C(=O)NCc2ccco2)cc1 | -9 | 9 | 25 | 0 | -10 | 9
O=C(c1ccc(-c2ccccc2)c(F)c1)C1CCCN(C(=O)c2cncs2)C1 (stereo not drawn) | -1 | -29 | 89* | -170 | -117 | 22
O=C1C=C(c2ccccc2)OC(c2ccccc2)O1 (stereo not drawn) | 41* | 29 | 11 | 26 | 21 | 1
CCOc1ccccc1CN1CCN(Cc2nc3c(s2)CCCC3)CC1CCO (stereo not drawn) | 35* | 17 | 12 | 6 | 20 | 17
CC1CCCC(NC(=O)COC(=O)Cc2ccc(Br)cc2)C1C (stereo not drawn) | 18* | 16 | -52 | 22 | 37 | -22
Oc1ccc(-c2nnc(Nc3cccc(O)c3)c3ccccc23)cc1 | 44* | -4 | -1 | -7 | -8 | -9
O=C(NC1CCC(CC2CCC(NC(=O)C(Cl)Cl)CC2)CC1)C(Cl)Cl (stereo not drawn) | -6 | -7 | 4 | 12 | -5 | 12
CN(C)/C=C/C(=O)/C=C/c1cn(-c2ncc(C(F)(F)F)cc2Cl)c2ccccc12 | 26 | 11 | 121* | 47 | 35 | 8
